This note sets out measurements from PubChem BioAssay AID449768 (Vanderbilt High Throughput Screening Facility, 2010).

Molecules are shown by their SMILES. Screen size: about 110,000 compounds; about 1,400 (1.3%) were called active. What follows is part of a selection rich in actives, with near analogues and random picks from the rest. Values without a mark were called inactive.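 Rule for the calls: active = Z score or B-score, a plate-position-corrected score, falls beyond the plate's 99.7% confidence bounds, in either direction; inactive = both scores lie inside the 99.7% bounds.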

This test deals with Sodium-dependent dopamine transporter (Homo sapiens) (UniProt Q01959). Description: modulators of human DAT uptake with cocaine – cell-based, LLC-PK1 hDAT, [14C]-dopamine uptake, MLSMR, cocaine antagonist project, primary screen (AID 449768).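 Note: scored against the spread of the other compound wells on the same plate.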 The note with it: LLC-PK1 hDAT cells, [14C]-dopamine uptake with cocaine IC80; at 10 µM; actives deviate in either direction.
Sequence of Sodium-dependent dopamine transporter (Homo sapiens) (Q01959 whole entry, looked up): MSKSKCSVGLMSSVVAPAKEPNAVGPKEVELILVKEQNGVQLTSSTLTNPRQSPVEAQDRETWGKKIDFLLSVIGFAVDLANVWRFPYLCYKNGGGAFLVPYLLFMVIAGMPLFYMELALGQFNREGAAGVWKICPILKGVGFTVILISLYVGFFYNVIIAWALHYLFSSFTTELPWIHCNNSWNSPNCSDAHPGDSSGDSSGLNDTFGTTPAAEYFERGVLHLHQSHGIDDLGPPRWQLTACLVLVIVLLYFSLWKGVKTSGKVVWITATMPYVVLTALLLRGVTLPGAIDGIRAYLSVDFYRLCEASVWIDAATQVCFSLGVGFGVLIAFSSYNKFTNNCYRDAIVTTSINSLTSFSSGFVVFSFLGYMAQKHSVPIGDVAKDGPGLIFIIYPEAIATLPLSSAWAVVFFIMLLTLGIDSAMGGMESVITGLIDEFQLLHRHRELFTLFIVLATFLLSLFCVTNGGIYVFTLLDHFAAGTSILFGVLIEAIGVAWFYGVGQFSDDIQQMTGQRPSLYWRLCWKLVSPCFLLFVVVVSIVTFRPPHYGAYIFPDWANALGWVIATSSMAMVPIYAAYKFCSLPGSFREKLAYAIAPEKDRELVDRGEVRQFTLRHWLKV
For the molecule `COC(C[C@@H](O)C[C@@H](O)[C@H](C)OCc1ccccc1)OC`, the B-score was -0.417.
To `CCOC(=O)CNC(=O)CSc1nnc(-c2cccc(OC)c2)n1CC` belongs 0.102; to `O=S(=O)(c1cccc(-c2nnc(SC(F)F)n2-c2ccccc2)c1)N1CCCCC1`, -7.23 (active); to `O=[N+]([O-])c1ccccc1NCc1ccc(Cl)cc1`, -0.347.
Take `CCO[C@H]1OC(C(=O)Nc2ccccc2)=C[C@@H](C2CC2)[C@@H]1CCCO`: the B-score was -0.987.
As to `COc1ccc(N2CCN(C(=O)CCc3nc(-c4ccc(C)cc4)no3)CC2)cc1`, the B-score was 0.227.
To `Cc1ccccc1NC(=O)c1cc(S(=O)(=O)N2CCOCC2)cs1` belongs -3.41 (active).
In the case of `CCOC(=O)c1sc(=S)n2c1[nH]c(=O)c1ccc(C(=O)OC)cc12`, the B-score is 0.185.
In the case of `C/C=C(\C)C(=O)NCCN1C2=NC[C@H](Cc3ccc(O)cc3)N2C[C@@H]1Cc1ccc(OC)cc1`, the B-score is 1.04.
To `Cc1c(C(=O)N2CCOCC2)[nH]c2ccc(OCc3ccccc3)cc12` belongs 2.65 (active); to `c1ccc(-n2ncc3c(N4CCCC4)ncnc32)cc1`, 0.432; to `Nc1nonc1-c1nc2ccccc2n1CCC(=O)O`, 0.142.
To `O=C(O)C1=C[C@H](c2cccs2)C[C@H](OCCCCO)O1` belongs -0.012; to `CS(=O)(=O)c1ccc2nc(NC(=O)C3CCCCC3)sc2c1`, 2.38.
In the case of `O=C(NCc1ccccc1)C1=C[C@@H](c2ccccc2)C[C@@H](OCCCCO)O1`, the B-score is 0.736.
To `COC(=O)C1=C(N)Oc2cc(C)oc(=O)c2C1c1cccnc1` (stereo not given) belongs 0.0204; to `CCOC(=O)c1cc2ccccc2nc1C`, 0.593.
As to `Cc1cc(C)cc(OCC(=O)Nc2nc3ccc([N+](=O)[O-])cc3s2)c1`, the B-score is 0.303.
To `COC(=O)C(NC(=O)c1ccc(OC)cc1)(Nc1ncc(S(=O)(=O)c2ccc([N+](=O)[O-])cc2)s1)C(F)(F)F` (stereo not given) belongs 1.29; to `C#CCCOC(=O)N1C2=NC(C(=O)OC)=C(C(=O)OC)[C@@H]3N(C)c4ccc(OC)cc4[C@]23C[C@H]1C(=O)OC`, -0.658.
To `CCOC(=O)c1ccc(N2C(=O)CC(N(C)Cc3ccccc3)C2=O)cc1` (stereo not given) belongs -0.402; to `CC(=O)Nc1nonc1-c1nc2ccccc2n1Cc1ccccn1`, 3.49 (active); to `Cc1ccc(-c2noc(-c3ccccc3C(=O)NCC3CCCO3)n2)cc1` (stereo not given), -0.191.
To `O=C(NCc1ccccc1)c1onc(CSc2ccncc2)c1C(=O)NCc1ccccc1` belongs -1.52.
As for `CCO[C@@H]1OC(C(=O)NCc2nc3ccccc3[nH]2)=C[C@H](C2CCCCC2)[C@H]1CCCO`, the B-score was 0.35.
As to `Cc1cc(N2CCN(S(=O)(=O)c3ccc(C)c(C)c3)CC2)c2ccccc2n1`, the B-score was 3.23 (active).
`COc1cc(C(=O)Nc2nccs2)cc(OC)c1OC`: the B-score is -0.0124.
`COc1ccccc1C1=CC(=O)CCC1`: the B-score is -0.483.
With `Cc1cc(C)n(-c2nnc(C)n2NC(=O)c2cccc(Cl)c2)n1`, the B-score is -8.7 (active).
Take `NC(=O)[C@H]1CC2(CC(c3cccc(NC(=O)[C@H]4CCC(=O)N4)c3)=NO2)CN1C(=O)c1ccccc1C(=O)c1ccccc1` (stereo not given in full): the B-score is -0.797.
As for `c1ccc(-c2[nH]ncc2-c2nc3ccccc3[nH]2)cc1`, the B-score is 0.018.
Turning to `COc1ccccc1C1C2=C(COC2=O)Nc2cc3c(cc21)OCO3` (stereo not given), the B-score is -2.97 (active).
To `C#CCNC(=O)C1=C[C@@H](c2ccccc2)[C@H](CCCO)[C@@H](OCC)O1` belongs -0.204; to `C/C=C(/C)C(=O)O[C@@H]1c2cc3c(c4c2[C@@]2(CO4)C(=O)C(OC)=C(OC)C=C2C[C@@H](C)[C@H]1C)OCO3`, -0.0544.
To `CCN1C(=O)N[C@@H](c2ccccc2)C(C(=O)OC)=C1C` belongs -0.748.
For `CC(=O)Nc1ccc(NC(=O)c2sc3nc4c(c(-c5ccc(C)cc5)c3c2N)CCC4)cc1`, the B-score is -0.372.
Turning to `COc1ccc(-c2nc3c(s2)CCc2onc(-c4ccc(Br)cc4)c2-3)cc1`, the B-score is -0.269.
To `CC(=O)N[C@H]1[C@H]([C@H](O)[C@H](O)CO)OC(C(=O)O)=C[C@@H]1O` belongs 0.169.
To `C#CCOCCOCCOCCNc1nc(N2CCN(C(=O)[C@H](CCC(=O)O)n3cc(C(N)CO)nn3)CC2)nc(N2CCN(C(=O)[C@H](Cc3ccc(O)cc3)n3cc(C(N)[C@H](C)CC)nn3)CC2)n1` (stereo not given in full) belongs -0.199.
Turning to `CC(C)n1cnc2c(Nc3cccc(Cl)c3)nc(N(CCO)CCCO)nc21`, the B-score is 0.4.
To `C1=C(CCNc2ncnc3c2cnn3-c2ccccc2)CCCC1` belongs 1.22; to `CCOC(=O)c1sc(N(Cc2ccccc2)C(=O)CN2C(=O)CN(C)C2=O)nc1C`, 4.19 (active); to `COC(=O)C(C)n1cnc2c(nnn2-c2cccc(Cl)c2)c1=O` (stereo not given), -0.668.
Regarding `CCOC(=O)c1ccc(NC(=O)c2c(N)n(C)c(=O)[nH]c2=O)cc1`, the B-score was -0.175.
To `COC(C[C@H](O)CC(=O)COCc1ccccc1)OC` belongs -0.106; to `Nc1nonc1-c1nc2ccccc2n1Cc1ccc(F)cc1`, -0.103.
As for `CC(C)C[C@H](CO)Nc1nc(N(C)c2cccc(Cl)c2)c2ncn(C(C)C)c2n1`, the B-score was 2.72 (active).
As to `CCOC(=O)c1ccc(NC(=O)c2c(NCc3ccccc3)[nH]c(=O)[nH]c2=O)cc1`, the B-score was -0.0313.
To `COc1ccc(C(CC(=O)N2CCN(c3ccccc3)CC2)c2c(O)cc(OC)cc2OC)cc1` (stereo not given) belongs 1.37; to `COC(=O)c1c(C)cc(O)c(C)c1O`, -0.00953.
On to `O=C(CCNS(=O)(=O)c1ccccc1C(F)(F)F)NCc1ccc2c(c1)OCO2`, for which the B-score was -3.26 (active).
To `Cc1c(C(=O)CN2CCOCC2)[nH]c2ccccc12` belongs -1.19; to `O=C(Nc1cccc(-c2nc3ncccc3o2)c1)c1ccco1`, 0.346.
To `C[C@H]1CC[C@]2(O[C@@H](CCO)C[C@@H](O)[C@@H]2O)O1` belongs 0.279; to `CNC(=O)c1ccc2nc(NC(C)=O)sc2c1`, -0.144.
